Compound activity as filed in PubChem BioAssay.
The full list was thinned out, with hits kept by preference.
Pf Dd2 growth – Plasmodium falciparum Dd2 growth inhibition; P. falciparum Dd2 growth, SYBR Green, 72 h; Potency, µM (highest dose often 28.9 µM), for the others: at the highest dose activity, negative = inhibition, most hits filed as inhibitors; actives 4.3% (n = 120,000); AID 1347417; active = well fitted inhibition curve with a large enough effect;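 note: plate controls were DMSO vehicle for no effect and reference drug for full effect; nearly all actives have a fitted effect of over 65% in size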
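Readout: SYBR Green fluorescence, 485 nm excitation, 535 nm emission, after ~16 h lysis at 37C. Before that, Dd2-infected red cells (2.5% hematocrit) grew 72 h with compound, 29 uM top final concentration.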
An asterisk follows results filed as active; i = inactive; [ ] = another dose, or the depositor's remark. Potency is the fitted concentration of half-maximal effect.

SMILES	Pf Dd2 growth
O=C1CC(c2ccccc2)N(Cc2ccncc2)CCCN(C(=O)CN2CCCC2=O)CCN1 (centres undefined)	i
Cc1ccc(N(CC(=O)Nc2ccc(OC(F)(F)F)cc2)S(=O)(=O)c2c(C)noc2C)cc1	-16%
Cc1ccc(NC(=O)Cn2cnc3c(oc4ccccc43)c2=O)cc1	-18%[0.594 µM]
CCCN(CC1CCOC1)C(=O)NCc1ccc(F)cc1 (centres undefined)	13%[5.79 µM]
Cc1nc(CN2Cc3nc(-c4cnn(Cc5ccccc5)c4)ccc3OCC2=O)cs1	10µM*
Cc1ccc(C)c(CN2CC[C@@H]3CN(S(C)(=O)=O)[C@@H]3C2)c1	i
COc1ccc(Br)cc1[C@@H]1Nc2ccc(C(=O)O)cc2[C@@H]2C=CC[C@@H]21	8%
Cc1cc(C)cc(-n2c(-c3ccccc3)c(C)n3c4c(=O)n(C)c(=O)n(C)c4nc23)c1	21%
Cc1cnc(C)c(N2CCN(CC3(O)CCNC3)CC2)n1 (centres undefined)	1%
COCCn1c(C)cnc1CCNC(=O)c1cccc(C)c1	-13%
Cn1ccc2c(C(=O)NCc3cccnc3)nc(-c3ccc(CO)cc3)cc21	-23%[44.1 µM]
CCCN(CCC)CCCNC(=O)Cn1ncc2c3ccccc3n(Cc3ccccc3F)c2c1=O	5µM*
O=C([C@H]1C[C@H](Oc2ccccc2)CN1C(=O)NCc1ccccc1)N1CCOCC1	-2%
CN(Cc1ccc(-c2ccccc2)cc1)C(=O)Nc1ccccc1	-3%[44.1 µM]
O=C(c1ccc(N2CCC(CO)C2)nc1)N1CCC(Oc2cccnc2)CC1 (centres undefined)	-28%
O=C(c1cccc(Cn2cccn2)c1)N1CCn2nc(C(=O)N3CCCC3)cc2C1	-30%
O=C(Nc1cccc(-c2ccc(N3CCOCC3)nn2)c1)Nc1ccccc1C(F)(F)F	-22%
CC1=Nc2cc(C(=O)N3CCCCC3)ccc2Sc2ccc(C)cc21	i
Cc1ccccc1C(=O)Nc1nc2c(s1)CC(C(C)(C)C)CC2 (centres undefined)	5.6µM*
O=C(c1cc(-c2ccccc2F)n[nH]1)N1CCC2(CCCN(Cc3ccccc3F)C2)C1 (centres undefined)	8.9µM*
Cc1ccc(C)c(CN2C(=O)c3ccccc3S(=O)c3ccc(C(=O)NCCc4ccc(Cl)cc4)cc32)c1 (centres undefined)	5µM*
CN1CCC(Cn2ccc3c(N4CCOCC4)nc(-c4ccc5cn[nH]c5c4)cc32)CC1	3.5µM*
Cc1ccc(C(=O)N2CCCC3(C2)NC(=O)N(Cc2ccc(Cl)cc2)C3=O)cc1 (centres undefined)	-14%
O=C(CN1CCOC1=O)N1CCC(Cc2nncn2-c2ccccc2)CC1	-4%
CCCCCn1c(=O)[nH]c2cc(C(=O)N3CCN(c4ccccc4)CC3)ccc2c1=O	9%
SMILES	Pf Dd2 growth
Cc1cc(NC(=O)Nc2nnc(N(C)C3CCCCC3)s2)ccc1Br	-23%[5.79 µM]
COCC1CN(C)CC12CCN(Cc1ccncc1F)CC2 (centres undefined)	19%
C[C@]1(O)CCN(C(=O)Cc2nc(-c3ccncc3)n[nH]2)C[C@@H]1O	2%
O=C(C1CC(=O)N(c2n[nH]c3ccccc23)C1)N1CCSCC1 (centres undefined)	-9%
COCc1nc(CCNS(=O)(=O)c2ccc(OC)cc2)no1	64%
O=C(c1ccc2nccnc2c1)N1CCC2(CC1)Nc1ccccc1NC2=O	-13%
Cc1ccc(-c2cc(-c3ccncc3)c3cncn3c2)cn1	-7%[44.1 µM]
c1ccc(C2=NOC3(CCCN(Cc4cccc5ccccc45)C3)C2)nc1 (centres undefined)	i
CC1(C)CN(C(=O)c2coc(COc3ccc4c(c3)OCO4)n2)CCO1	-5%
Cc1ccc2nc(CO[C@H]3CN(Cc4ccccn4)C[C@H]3F)[nH]c2c1	-1%[44.1 µM]
O=C(NCCCN1CCCC1=O)C1CN(S(=O)(=O)c2ccccc2)CC12CCCCC2 (centres undefined)	34%
CCC(O)c1nc2ccccc2n1Cc1cccc(Cl)c1 (centres undefined)	-23%
Cc1ccc(Cl)cc1NC(=O)N1CCC(Oc2ncccc2C(=O)N2CCOCC2)C1 (centres undefined)	i
CC(C)CCN1CCCC2(C1)C(=NC1CCCC1)NC(=O)N2c1cccnc1 (centres undefined)	-14%
CC(NC(=O)c1ccccc1)c1nc2ccccc2n1Cc1ccc(Cl)cc1 (centres undefined)	-15%
COc1ccc2cc(CN3CCC(N(C)C)C3)c(-c3cccc(C)c3)nc2c1 (centres undefined)	11µM*
COC[C@H]1CCCN1Cc1cn(Cc2ccccc2)nc1-c1cc2ccccc2o1	7.9µM*
C#CCn1c(=O)n(-c2cccc(Cl)c2C)c(=O)c2c3c(sc21)CN(C(C)=O)CC3	7%
CCOc1ccccc1NC(=O)N1CCC(c2noc(COC)n2)C1 (centres undefined)	-7%
Cc1nn(-c2ccccc2)c2nc(C3CC3)cc(C(=O)NCc3ccccc3Cl)c12	i
N#C/C(=C/c1cn(Cc2ccccc2Cl)c2ccccc12)C(=O)Nc1cccc(Cl)c1	i
CC(C)(C)c1ccc(-c2cc(C[C@H]3CNCC[C@H]3CC(=O)NCCN3CCOCC3)no2)cc1	10µM*
CCOC(=O)C1CCCN(C(=O)c2cnc3cc(C)nn3c2)C1 (centres undefined)	-2%[44.1 µM]
C[C@@H](NS(=O)(=O)c1ccccc1)c1onc(-c2ccc(F)cc2)c1C(=O)O	42%[44.1 µM]
C[S+](=O)([O-])N1CCC2(CC1)CC(Cc1ccccc1)=NO2	17%
SMILES	Pf Dd2 growth
Cc1ccc(NC(=O)CN2C(=O)CC(c3ccc(F)cc3)=Nc3ccccc32)cc1F	-28%
Cc1cc(Nc2cccc(Cl)c2)nc2ccc(NC(=O)c3cncc(Br)c3)cc12	2.8µM*
O=C1Nc2ccccc2C12CN([S+](=O)([O-])c1ccccc1)C2	-9%
CC(C)(C)OC(=O)N1CCC(c2c(C(=O)N3CCN(Cc4ccccc4)CC3)cnn2-c2cccc(Cl)c2)CC1	3.2µM*
CCCC(=O)N1Cc2ccccc2CC2(CCN(Cc3ccc(O)cc3)C2)C1 (centres undefined)	13µM*
Cc1ccc(Cc2ccccc2C(=O)N2CCC3(CC2)CNC(=O)C3)cc1F	-1%
CCOC(=O)N1CCc2c(sc3c2c(=O)n(-c2ccc(CC)cc2)c(=O)n3Cc2cccc(OC)c2)C1	-26%
CN1C(=O)[C@@H]2C[C@@H](CN2CC2CC2)Oc2ccccc21	-23%[44.1 µM]
CC1(C)[C@H](Cc2cc(COc3ccccc3)on2)C[C@@H]1NC(=O)NCc1ccccc1	-1%[44.1 µM]
CCSc1nc(-c2ccccc2)nc2c1Cc1c(CO)cnc(C)c1O2	11%
OC[C@@H]1O[C@H](CNCc2ccc(F)cc2)[C@H](N2CCCC2)[C@@H]1O	i
COc1ccc2c(c1)-c1nc(NC(=O)c3cc(OC)c(OC)c(OC)c3)sc1CC2	5µM*
COc1ccc(C2(C(=O)N3CCCC(c4[nH]ccc4C(N)=O)C3)CC2)cc1 (centres undefined)	28%
CNC(=O)N1CCC(n2c(C)cnc2-c2ccccc2)CC1	-4%
c1ccc(C(c2ccccc2)N2CCN(Cc3nc(-c4ccccn4)no3)CC2)cc1	-5%
O=S(=O)(Cc1ccccc1)N1CCC2(CCCCO2)CC1	-17%
